# The entries come from a sample that favours the strongest signals as a whole.
# Tests used:
# Assay in all cases: glycan array binding signal (z-score within array); higher = stronger binding
# Settings in all cases: glycan notation: IUPAC condensed, linker removed
# [1] = biological target: Fuc(a1-2)Gal
# Method in brief: (§1)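 From the Consortium for Functional Glycomics database, 3228 arrays were curated, keeping only those whose protein sequence was available. Binding is given as a within-array Z-score averaged across arrays sharing a protein sequence and across linkers. Negative Z-scores can be read as non-binding.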
# [2] = biological target: Fuc(a1-2)Gal(b1-3)GlcNAc(b1-2)Man(a1-3)[Fuc(a1-2)Gal(b1-3)GlcNAc(b1-2)Man(a1-6)]Man(b1-4)GlcNAc(b1-4)GlcNAc
# Method in brief: as §1
# [3] = biological target: Fuc(a1-2)Gal(b1-3)GlcNAc(b1-3)[Neu5Ac(a2-6)Gal(b1-4)GlcNAc(b1-6)]Gal(b1-4)Glc
# Method in brief: as §1
# [4] = biological target: Fuc(a1-2)Gal(b1-4)GlcNAc(b1-2)Man(a1-3)[Fuc(a1-2)Gal(b1-4)GlcNAc(b1-2)Man(a1-6)]Man(b1-4)GlcNAc(b1-4)[Fuc(a1-6)]GlcNAc
# Method in brief: as §1
# [5] = biological target: Fuc(a1-2)Gal(b1-4)[Fuc(a1-3)]GlcNAc(b1-2)[Fuc(a1-2)Gal(b1-4)[Fuc(a1-3)]GlcNAc(b1-4)]Man(a1-3)[Fuc(a1-2)Gal(b1-4)[Fuc(a1-3)]GlcNAc(b1-2)Man(a1-6)]Man(b1-4)GlcNAc(b1-4)GlcNAc
# Method in brief: as §1
# [6] = biological target: Fuc(a1-2)Gal6S(b1-3)GlcNAc
# Method in brief: as §1
# [7] = biological target: Fuc(a1-2)[Gal(a1-3)]Gal(b1-3)GlcNAc(b1-2)Man(a1-3)[Fuc(a1-2)[Gal(a1-3)]Gal(b1-3)GlcNAc(b1-2)Man(a1-6)]Man(b1-4)GlcNAc(b1-4)GlcNAc
# Method in brief: as §1
# [8] = biological target: Gal(a1-3)Gal(b1-3)GlcNAc(b1-2)Man(a1-3)[Gal(a1-3)Gal(b1-3)GlcNAc(b1-2)Man(a1-6)]Man(b1-4)GlcNAc(b1-4)GlcNAc
# Method in brief: as §1
# [9] = biological target: Gal(a1-3)Gal(b1-3)[Fuc(a1-4)]GlcNAc(b1-2)Man(a1-3)[Gal(a1-3)Gal(b1-3)[Fuc(a1-4)]GlcNAc(b1-2)Man(a1-6)]Man(b1-4)GlcNAc(b1-4)GlcNAc
# Method in brief: as §1
# [10] = biological target: Gal(a1-3)Gal(b1-4)Glc
# Method in brief: as §1
# [11] = biological target: Gal(a1-6)Glc
# Method in brief: as §1
# [12] = biological target: Gal(b1-3)GlcNAc
# Method in brief: as §1
# [13] = biological target: Gal(b1-3)GlcNAc(b1-3)Gal(b1-4)[Fuc(a1-3)]GlcNAc
# Method in brief: as §1
# [14] = biological target: Gal(b1-3)GlcNAc(b1-3)GalNAc
# Method in brief: as §1
# [15] = biological target: Gal(b1-3)[Fuc(a1-4)]GlcNAc(b1-2)Man
# Method in brief: as §1
# [16] = biological target: Gal(b1-3)[Fuc(a1-4)]GlcNAc(b1-3)Gal(b1-3)[Fuc(a1-4)]GlcNAc
# Method in brief: as §1
# [17] = biological target: Gal(b1-4)GlcNAc(a1-6)Gal(b1-4)GlcNAc
# Method in brief: as §1
# [18] = biological target: Gal(b1-4)GlcNAc(b1-2)Man(a1-3)[GlcNAc(b1-2)Man(a1-6)]Man(b1-4)GlcNAc(b1-4)GlcNAc
# Method in brief: as §1
# [19] = biological target: Gal(b1-4)GlcNAc(b1-2)[Gal(b1-4)GlcNAc(b1-4)]Man(a1-3)[GlcNAc(b1-4)][Gal(b1-4)GlcNAc(b1-2)Man(a1-6)]Man(b1-4)GlcNAc(b1-4)GlcNAc
# Method in brief: as §1
# [20] = biological target: Gal(b1-4)GlcNAc(b1-3)Gal(b1-4)GlcNAc(b1-2)[Gal(b1-4)GlcNAc(b1-3)Gal(b1-4)GlcNAc(b1-6)]Man(a1-6)[Gal(b1-4)GlcNAc(b1-3)Gal(b1-4)GlcNAc(b1-2)Man(a1-3)]Man(b1-4)GlcNAc(b1-4)GlcNAc
# Method in brief: as §1
# [21] = biological target: Gal(b1-4)GlcNAc(b1-3)Gal(b1-4)GlcNAc(b1-3)Gal(b1-4)GlcNAc(b1-3)Gal(b1-4)GlcNAc(b1-3)Gal(b1-4)GlcNAc(b1-3)Gal(b1-4)GlcNAc(b1-2)Man(a1-3)[Gal(b1-4)GlcNAc(b1-3)Gal(b1-4)GlcNAc(b1-3)Gal(b1-4)GlcNAc(b1-3)Gal(b1-4)GlcNAc(b1-3)Gal(b1-4)GlcNAc(b1-3)Gal(b1-4)GlcNAc(b1-2)Man(a1-6)]Man(b1-4)GlcNAc(b1-4)GlcNAc
# Method in brief: as §1
# [22] = biological target: Gal6S(b1-4)GlcNAc
# Method in brief: as §1
# [23] = biological target: GalNAc(b1-3)Gal(a1-6)Gal(b1-4)Glc
# Method in brief: as §1
# [24] = biological target: GalNAc(b1-4)GlcNAc(b1-2)Man
# Method in brief: as §1
# [25] = biological target: GlcNAc(a1-3)Gal(b1-4)GlcNAc
# Method in brief: as §1
# [26] = biological target: GlcNAc(a1-6)Gal(b1-4)GlcNAc
# Method in brief: as §1
# [27] = biological target: GlcNAc(b1-3)Gal(b1-4)GlcNAc(b1-2)Man(a1-3)[GlcNAc(b1-3)Gal(b1-4)GlcNAc(b1-2)Man(a1-6)]Man(b1-4)GlcNAc(b1-4)[Fuc(a1-6)]GlcNAc
# Method in brief: as §1
# [28] = biological target: GlcNAc(b1-3)Gal(b1-4)GlcNAc(b1-2)[GlcNAc(b1-3)Gal(b1-4)GlcNAc(b1-6)]Man(a1-6)[GlcNAc(b1-3)Gal(b1-4)GlcNAc(b1-2)Man(a1-3)]Man(b1-4)GlcNAc(b1-4)GlcNAc
# Method in brief: as §1
# [29] = biological target: GlcNAc(b1-3)Gal(b1-4)GlcNAc(b1-3)Gal(b1-4)GlcNAc(b1-3)GalNAc
# Method in brief: as §1
# [30] = biological target: GlcNAc(b1-3)Man
# Method in brief: as §1
# [31] = biological target: Kdn(a2-3)Gal(b1-4)GlcNAc
# Method in brief: as §1
# [32] = biological target: Kdn(a2-6)Gal(b1-4)GlcNAc
# Method in brief: as §1
# [33] = biological target: Neu5Ac(a2-3)Gal(b1-3)GalNAc
# Method in brief: as §1
# [34] = biological target: Neu5Ac(a2-3)Gal(b1-3)GlcNAc(b1-2)Man(a1-3)[Neu5Ac(a2-3)Gal(b1-3)GlcNAc(b1-2)Man(a1-6)]Man(b1-4)GlcNAc(b1-4)GlcNAc
# Method in brief: as §1
# [35] = biological target: Neu5Ac(a2-3)Gal(b1-4)GlcNAc(b1-3)Gal(b1-4)GlcNAc(b1-3)Gal(b1-4)GlcNAc(b1-2)Man(a1-3)[Neu5Ac(a2-3)Gal(b1-4)GlcNAc(b1-3)Gal(b1-4)GlcNAc(b1-3)Gal(b1-4)GlcNAc(b1-2)Man(a1-6)]GalNAc
# Method in brief: as §1
# [36] = biological target: Neu5Ac(a2-3)Gal(b1-4)GlcNAc(b1-3)[Neu5Ac(a2-3)Gal(b1-4)GlcNAc(b1-6)]GalNAc
# Method in brief: as §1
# [37] = biological target: Neu5Ac(a2-6)Gal(b1-4)GlcNAc(b1-3)Gal(b1-4)GlcNAc(b1-6)[Gal(b1-3)]GalNAc
# Method in brief: as §1
# [38] = biological target: Neu5Ac(a2-6)Gal(b1-4)GlcNAc(b1-3)[Neu5Ac(a2-6)Gal(b1-4)GlcNAc(b1-6)]GalNAc
# Method in brief: as §1
# [39] = biological target: Neu5Ac9Ac(a2-3)Gal(b1-4)GlcNAc
# Method in brief: as §1
# [40] = biological target: Neu5Gc(a2-3)Gal(b1-3)GlcNAc
# Method in brief: as §1
binder,measurement,setting,value
HPL (Tachypleus tridentatus) (protein) MEDDCTCVTDRSLEGKLMKHPSTPAVYQILDGCRRLVPNPPTYNNIYKNWECIQSNILEKLLCKCDSLSNGAELIKGSGDTVYLLSNGVKRPIADPETFNGFCFDWNKIKTYSDIVINSLSTGPIIIIKHHHHHH,glycan array binding signal (z-score),[1],-0.153
same,glycan array binding signal (z-score),[2],4.15
same,glycan array binding signal (z-score),[3],-0.343
same,glycan array binding signal (z-score),[4],3.19
same,glycan array binding signal (z-score),[5],2.19
same,glycan array binding signal (z-score),[6],0.027
same,glycan array binding signal (z-score),[7],-0.163
same,glycan array binding signal (z-score),[8],3.2
same,glycan array binding signal (z-score),[9],2.31
same,glycan array binding signal (z-score),[10],0.05
same,glycan array binding signal (z-score),[11],1.55
same,glycan array binding signal (z-score),[12],-0.177
same,glycan array binding signal (z-score),[13],-0.309
same,glycan array binding signal (z-score),[14],-0.36
same,glycan array binding signal (z-score),[15],1.71
same,glycan array binding signal (z-score),[16],-0.131
same,glycan array binding signal (z-score),[17],-0.342
same,glycan array binding signal (z-score),[18],-0.178
same,glycan array binding signal (z-score),[19],5.11
same,glycan array binding signal (z-score),[20],2.19
same,glycan array binding signal (z-score),[21],-0.206
same,glycan array binding signal (z-score),[22],-0.335
same,glycan array binding signal (z-score),[23],-0.402
same,glycan array binding signal (z-score),[24],-0.379
same,glycan array binding signal (z-score),[25],-0.255
same,glycan array binding signal (z-score),[26],-0.429
same,glycan array binding signal (z-score),[27],0.104
same,glycan array binding signal (z-score),[28],0.395
same,glycan array binding signal (z-score),[29],-0.251
same,glycan array binding signal (z-score),[30],0.24
same,glycan array binding signal (z-score),[31],-0.185
same,glycan array binding signal (z-score),[32],-0.279
same,glycan array binding signal (z-score),[33],-0.291
same,glycan array binding signal (z-score),[34],2.02
same,glycan array binding signal (z-score),[35],1.54
same,glycan array binding signal (z-score),[36],-0.093
same,glycan array binding signal (z-score),[37],-0.132
same,glycan array binding signal (z-score),[38],0.127
same,glycan array binding signal (z-score),[39],-0.231
same,glycan array binding signal (z-score),[40],-0.215
